# About 410 targets per protein were measured; listed, in parts, are those with the strongest signals and a random draw of the rest.
# B1: PX14375l-pdi-526-25-526 (Parabacteroides distasonis) (protein)
# chain: DEEPKSTLTDVAYYKTQSQMESNVNYLYRTGAIGSYVDFGSAYIGPFASIQEELTGYFSNSYEGQEIVCRYTRELTRQQNTMQLASKMDKVWDDCYRGINVANGAIKHMPEVPMDQATADRLTAEAKFFRAFNYFYLVKTFGAVPFYTDPYELAENMELPRTETSTIYNQIESDLKDAMNVLPEATFAANGHRITKYVAAMTLTDVYMYQHKYAEAAETVRIVVNSNHKLTTNDDLAMNSAFNKLRSTDDLDEAIYAYEYDNQISPSNWLPTYAFDGDASSNGLFGTYAITQKVHGPNDRYLNIYESNDLRRQPNQFYHWTYTNPKTGKVWNSVGNAACCWYYYDEDALLTTGRGTKDWNVYRYAEALLDAAESIAQSTGVTAEAAGYLAQVKARANMEGKTAAEIASSLQSMGKQAFIEECWTERLRELPLEFKMWDMCVRTGMFPNISETTPGQVTYIPLVGAKNASGATIKESDLLWPLSVNEIQRNPSLTQNEGYSAK
# Columns and labels:
# Test in all cases: glycan array binding signal (z-score within array); higher = stronger binding
# Conditions in all cases: glycan notation: IUPAC condensed, linker removed
# [1] = target: Fuc(a1-2)Gal(b1-3)GlcNAc(b1-2)Man(a1-3)[Fuc(a1-2)Gal(b1-3)GlcNAc(b1-2)Man(a1-6)]Man(b1-4)GlcNAc(b1-4)GlcNAc
# In short: (§1)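 Arrays were curated from the Consortium for Functional Glycomics database, 3228 in total, and kept only where the protein sequence was available. Binding is expressed as a within-array Z-score. This score was averaged across arrays of the same protein sequence at different concentrations or buffers and across linkers, and negative values can be read as non-binding.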
# [2] = target: Fuc(a1-2)Gal(b1-3)[Fuc(a1-4)]GlcNAc(b1-2)Man(a1-3)[Fuc(a1-2)Gal(b1-3)[Fuc(a1-4)]GlcNAc(b1-2)Man(a1-6)]Man(b1-4)GlcNAc(b1-4)[Fuc(a1-6)]GlcNAc(b1-4)[Fuc(a1-6)]GlcNAc
# In short: as §1
# [3] = target: Fuc(a1-2)Gal(b1-4)GlcNAc(b1-2)Man(a1-3)[Fuc(a1-2)Gal(b1-4)GlcNAc(b1-2)Man(a1-6)]Man(b1-4)GlcNAc(b1-4)GlcNAc
# In short: as §1
# [4] = target: Fuc(a1-2)Gal(b1-4)[Fuc(a1-3)]GlcNAc(b1-3)GalNAc
# In short: as §1
# [5] = target: Fuc(a1-2)[Gal(a1-3)]Gal(b1-3)GalNAc(b1-3)Gal(a1-4)Gal(b1-4)Glc
# In short: as §1
# [6] = target: Fuc(a1-2)[Gal(a1-3)]Gal(b1-3)GlcNAc(b1-2)Man(a1-3)[Fuc(a1-2)[Gal(a1-3)]Gal(b1-3)GlcNAc(b1-2)Man(a1-6)]Man(b1-4)GlcNAc(b1-4)[Fuc(a1-6)]GlcNAc
# In short: as §1
# [7] = target: Fuc(a1-2)[GalNAc(a1-3)]Gal(b1-3)GalNAc(a1-3)[Fuc(a1-2)]Gal(b1-4)GlcNAc
# In short: as §1
# [8] = target: Fuc(a1-2)[GalNAc(a1-3)]Gal(b1-3)GlcNAc(b1-2)Man(a1-3)[Fuc(a1-2)[GalNAc(a1-3)]Gal(b1-3)GlcNAc(b1-2)Man(a1-6)]Man(b1-4)GlcNAc(b1-4)GlcNAc
# In short: as §1
# [9] = target: Fuc(a1-2)[GalNAc(a1-3)]Gal(b1-4)GlcNAc(b1-2)Man
# In short: as §1
# [10] = target: Fuc(a1-2)[GalNAc(a1-3)]Gal(b1-4)GlcNAc(b1-6)GalNAc
# In short: as §1
# [11] = target: Fuc(a1-3)[Gal(b1-4)]GlcNAc(b1-6)GalNAc
# In short: as §1
# Fuc(b1-3)GlcNAc = target: Fuc(b1-3)GlcNAc
# In short: as §1
# Gal(a1-3)Gal = target: Gal(a1-3)Gal
# In short: as §1
# [12] = target: Gal(a1-3)Gal(b1-4)[Fuc(a1-3)]GlcNAc
# In short: as §1
# [13] = target: Gal(a1-4)Gal(b1-4)GlcNAc(b1-2)Man(a1-3)[Gal(a1-4)Gal(b1-4)GlcNAc(b1-2)Man(a1-6)]Man(b1-4)GlcNAc(b1-4)GlcNAc
# In short: as §1
# [14] = target: Gal(b1-3)GlcNAc(b1-3)Gal(b1-4)GlcNAc(b1-3)Gal(b1-4)GlcNAc(b1-2)[Gal(b1-3)GlcNAc(b1-3)Gal(b1-4)GlcNAc(b1-3)Gal(b1-4)GlcNAc(b1-6)]Man(a1-6)[Gal(b1-3)GlcNAc(b1-3)Gal(b1-4)GlcNAc(b1-3)Gal(b1-4)GlcNAc(b1-2)Man(a1-3)]Man(b1-4)GlcNAc(b1-4)[Fuc(a1-6)]GlcNAc
# In short: as §1
# [15] = target: Gal(b1-3)GlcNAc(b1-3)GalNAc
# In short: as §1
# [16] = target: Gal(b1-3)[Neu5Ac(a2-6)]GlcNAc(b1-4)Gal(b1-4)Glc
# In short: as §1
# Gal(b1-4)Gal = target: Gal(b1-4)Gal
# In short: as §1
# [17] = target: Gal(b1-4)GlcNAc(b1-2)Man(a1-3)[Gal(b1-4)GlcNAc(b1-2)Man(a1-6)]Man(b1-4)GlcNAc(b1-4)[Fuc(a1-6)]GlcNAc
# In short: as §1
# [18] = target: Gal(b1-4)GlcNAc(b1-2)[Gal(b1-4)GlcNAc(b1-4)]Man(a1-3)[GlcNAc(b1-4)][Gal(b1-4)GlcNAc(b1-2)[Gal(b1-4)GlcNAc(b1-6)]Man(a1-6)]Man(b1-4)GlcNAc(b1-4)GlcNAc
# In short: as §1
# [19] = target: Gal(b1-4)GlcNAc(b1-3)Gal(b1-3)GlcNAc
# In short: as §1
# [20] = target: Gal(b1-4)GlcNAc(b1-3)Gal(b1-4)GlcNAc(b1-2)Man(a1-3)[Gal(b1-4)GlcNAc(b1-3)Gal(b1-4)GlcNAc(b1-2)Man(a1-6)]Man(b1-4)GlcNAc(b1-4)[Fuc(a1-6)]GlcNAc
# In short: as §1
# [21] = target: Gal(b1-4)GlcNAc(b1-3)Gal(b1-4)GlcNAc(b1-2)[Gal(b1-4)GlcNAc(b1-3)Gal(b1-4)GlcNAc(b1-6)]Man(a1-6)[Gal(b1-4)GlcNAc(b1-3)Gal(b1-4)GlcNAc(b1-2)Man(a1-3)]Man(b1-4)GlcNAc(b1-4)GlcNAc
# In short: as §1
# [22] = target: Gal(b1-4)GlcNAc(b1-3)Gal(b1-4)GlcNAc(b1-2)[Gal(b1-4)GlcNAc(b1-3)Gal(b1-4)GlcNAc(b1-6)]Man(a1-6)[Gal(b1-4)GlcNAc(b1-3)Gal(b1-4)GlcNAc(b1-2)Man(a1-3)]Man(b1-4)GlcNAc(b1-4)[Fuc(a1-6)]GlcNAc
# In short: as §1
# [23] = target: Gal(b1-4)GlcNAc(b1-3)Gal(b1-4)GlcNAc(b1-3)Gal(b1-4)GlcNAc(b1-3)Gal(b1-4)GlcNAc(b1-2)Man(a1-3)[Gal(b1-4)GlcNAc(b1-3)Gal(b1-4)GlcNAc(b1-3)Gal(b1-4)GlcNAc(b1-3)Gal(b1-4)GlcNAc(b1-2)Man(a1-6)]Man(b1-4)GlcNAc(b1-4)GlcNAc
# In short: as §1
# [24] = target: Gal(b1-4)GlcNAc(b1-3)[GlcNAc(b1-6)]Gal(b1-4)GlcNAc
# In short: as §1
# [25] = target: Gal3S(b1-3)[Fuc(a1-4)]GlcNAc
# In short: as §1
# Gal6S(b1-3)GlcNAc6S = target: Gal6S(b1-3)GlcNAc6S
# In short: as §1
# Gal6S(b1-4)GlcNAc = target: Gal6S(b1-4)GlcNAc
# In short: as §1
# [26] = target: GalNAc(b1-4)GlcNAc(b1-2)Man(a1-3)[GalNAc(b1-4)GlcNAc(b1-2)Man(a1-6)]Man(b1-4)GlcNAc(b1-4)GlcNAc
# In short: as §1
# GalNAc3S(b1-4)GlcNAc = target: GalNAc3S(b1-4)GlcNAc
# In short: as §1
# [27] = target: GlcNAc(b1-2)Man(a1-3)[GlcNAc(b1-2)Man(a1-6)]Man(b1-4)GlcNAc(b1-4)GlcNAc
# In short: as §1
# [28] = target: GlcNAc(b1-3)Gal(b1-4)GlcNAc(b1-3)Gal(b1-4)GlcNAc(b1-3)Gal(b1-4)GlcNAc(b1-2)Man(a1-3)[GlcNAc(b1-3)Gal(b1-4)GlcNAc(b1-3)Gal(b1-4)GlcNAc(b1-3)Gal(b1-4)GlcNAc(b1-2)Man(a1-6)]Man(b1-4)GlcNAc(b1-4)GlcNAc
# In short: as §1
# [29] = target: GlcNAc(b1-3)[GlcNAc(b1-6)]GalNAc
# In short: as §1
# [30] = target: GlcNAc(b1-4)GlcNAc(b1-4)GlcNAc(b1-4)GlcNAc(b1-4)GlcNAc
# In short: as §1
# [31] = target: Man(a1-2)Man(a1-3)[Man(a1-2)Man(a1-6)]Man
# In short: as §1
# [32] = target: Man(a1-2)Man(a1-3)[Man(a1-6)]Man(a1-6)[Man(a1-2)Man(a1-3)]Man(b1-4)GlcNAc(b1-4)GlcNAc
# In short: as §1
# [33] = target: Neu5Ac(a2-3)Gal(b1-4)GlcNAc(b1-2)Man(a1-3)[GlcNAc(b1-4)][Neu5Ac(a2-3)Gal(b1-4)GlcNAc(b1-2)Man(a1-6)]Man(b1-4)GlcNAc(b1-4)GlcNAc
# In short: as §1
# [34] = target: Neu5Ac(a2-3)Gal(b1-4)GlcNAc(b1-2)Man(a1-3)[Neu5Ac(a2-6)Gal(b1-4)GlcNAc(b1-2)Man(a1-6)]Man(b1-4)GlcNAc(b1-4)GlcNAc
# In short: as §1
# [35] = target: Neu5Ac(a2-3)Gal(b1-4)GlcNAc(b1-3)[Neu5Ac(a2-3)Gal(b1-4)GlcNAc(b1-6)]GalNAc
# In short: as §1
# [36] = target: Neu5Ac(a2-3)Gal(b1-4)[Fuc(a1-3)]GlcNAc(b1-3)Gal(b1-4)GlcNAc
# In short: as §1
# Neu5Ac(a2-6)Gal(b1-4)Glc = target: Neu5Ac(a2-6)Gal(b1-4)Glc
# In short: as §1
# [37] = target: Neu5Ac(a2-6)GalNAc(b1-4)GlcNAc6S
# In short: as §1
# [38] = target: Neu5Ac(a2-8)Neu5Ac(a2-8)Neu5Ac(a2-3)Gal(b1-4)Glc
# In short: as §1
# [39] = target: Neu5Ac(a2-8)Neu5Gc(a2-3)Gal(b1-4)GlcNAc
# In short: as §1
# [40] = target: Neu5Gc(a2-8)Neu5Ac(a2-3)Gal(b1-4)GlcNAc
# In short: as §1
# [41] = target: Neu5Gc(a2-8)Neu5Gc(a2-3)Gal(b1-4)GlcNAc(b1-3)Gal(b1-4)GlcNAc
# In short: as §1
binder,measurement,setting,value
B1,glycan array binding signal (z-score),[1],-0.052
same,glycan array binding signal (z-score),[2],0.236
same,glycan array binding signal (z-score),[3],3.23
same,glycan array binding signal (z-score),[4],3.32
same,glycan array binding signal (z-score),[5],-0.21
same,glycan array binding signal (z-score),[6],0.373
same,glycan array binding signal (z-score),[7],-0.255
same,glycan array binding signal (z-score),[8],2.42
same,glycan array binding signal (z-score),[9],-0.233
same,glycan array binding signal (z-score),[10],-0.22
same,glycan array binding signal (z-score),[11],2.66
same,glycan array binding signal (z-score),Fuc(b1-3)GlcNAc,-0.225
same,glycan array binding signal (z-score),Gal(a1-3)Gal,-0.181
same,glycan array binding signal (z-score),[12],-0.3
same,glycan array binding signal (z-score),[13],1.19
same,glycan array binding signal (z-score),[14],8.4
same,glycan array binding signal (z-score),[15],-0.323
same,glycan array binding signal (z-score),[16],-0.125
same,glycan array binding signal (z-score),Gal(b1-4)Gal,-0.301
same,glycan array binding signal (z-score),[17],0.272
same,glycan array binding signal (z-score),[18],3.87
same,glycan array binding signal (z-score),[19],-0.16
same,glycan array binding signal (z-score),[20],4.03
same,glycan array binding signal (z-score),[21],4.11
same,glycan array binding signal (z-score),[22],0.091
same,glycan array binding signal (z-score),[23],16.7
same,glycan array binding signal (z-score),[24],-0.154
same,glycan array binding signal (z-score),[25],-0.094
same,glycan array binding signal (z-score),Gal6S(b1-3)GlcNAc6S,9.53
same,glycan array binding signal (z-score),Gal6S(b1-4)GlcNAc,-0.026
same,glycan array binding signal (z-score),[26],-0.068
same,glycan array binding signal (z-score),GalNAc3S(b1-4)GlcNAc,-0.071
same,glycan array binding signal (z-score),[27],-0.225
same,glycan array binding signal (z-score),[28],-0.168
same,glycan array binding signal (z-score),[29],-0.1
same,glycan array binding signal (z-score),[30],-0.095
same,glycan array binding signal (z-score),[31],-0.022
same,glycan array binding signal (z-score),[32],-0.236
same,glycan array binding signal (z-score),[33],-0.214
same,glycan array binding signal (z-score),[34],-0.134
same,glycan array binding signal (z-score),[35],-0.205
same,glycan array binding signal (z-score),[36],0.129
same,glycan array binding signal (z-score),Neu5Ac(a2-6)Gal(b1-4)Glc,0.019
same,glycan array binding signal (z-score),[37],0.114
same,glycan array binding signal (z-score),[38],-0.12
same,glycan array binding signal (z-score),[39],2.74
same,glycan array binding signal (z-score),[40],-0.206
same,glycan array binding signal (z-score),[41],-0.201

# Source: the supplement of paper PMC8728848
